Data: PubChem BioAssay (NCATS)
Results filed as inconclusive are left out. Activity calls are given as the source filed them. The call rests on the fitted dose curve; in most records, active means well fitted inhibition curve with a large enough effect; inconclusive means small, poorly fitted or top-dose-only effect; inactive means flat fitted curve, though single readings scatter.

How the values were obtained:
Experiment in all cases: qHTS profiling for inhibitors of Plasmodium falciparum proliferation (AID 504749); further: nearly all actives have a fitted effect of over 60% in size
Details in all cases: P. falciparum in erythrocytes, SYBR Green DNA, 72 h; series mostly up to 28.7 µM
[1] = test system: CP247
Method in brief: (§1)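 SYBR Green fluorescence (ex 485 nm, em 535 nm) reports parasite DNA after 72 h compound exposure of infected red cells at 0.3% parasitemia, 2.5% hematocrit; signal normalized to 0.29 uM artemisinin and vehicle wells.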

[2] = test system: CP252
Method in brief: as §1

[3] = test system: CP256
Method in brief: as §1

[4] = test system: CP260
Method in brief: as §1

[5] = test system: CP262
Method in brief: as §1

[6] = test system: CP265
Method in brief: as §1

[7] = test system: CP266
Method in brief: as §1

[8] = test system: CP268
Method in brief: as §1

[9] = test system: CP269
Method in brief: as §1

[10] = test system: CP286
Method in brief: as §1

[11] = test system: CP291
Method in brief: as §1

[12] = test system: CP297
Method in brief: as §1

[13] = test system: CP305
Method in brief: as §1

[14] = test system: CP315
Method in brief: as §1

[15] = test system: CP325
Method in brief: as §1

[16] = test system: CP329
Method in brief: as §1

[17] = test system: CP335
Method in brief: as §1

[18] = test system: DFO2036
Method in brief: as §1

[19] = test system: DIV14
Method in brief: as §1

[20] = test system: CP250
Method in brief: as §1

Measured: Potency
Potency means the concentration at half of the fitted maximal effect.

COc1ccc(C(=O)N2CCN(CC(=O)N3CCOCC3)CC2)cc1
not listed: [20]
inactive: all other assays above

CCCCCCCCCCCCCCCCN
not listed: [4] | [7]
inactive: all other assays above

Cc1cc(-n2nc3ccc(Cl)cc3n2)c(O)c(C(C)(C)C)c1
not listed: [1] | [2] | [3] | [6] | [18] | [20]
inactive: all other assays above

COc1ccc(O)cc1
not listed: [1]
inactive: all other assays above

NC(=O)CCCCC1CCSS1 (configuration not stated)
not listed: [4] | [13] | [19]
inactive: all other assays above

CC(=O)N[C@@H](Cc1ccc(O)cc1)C(=O)O
not listed: [3]
inactive: all other assays above

CCCCCC(C)N (configuration not stated)
active: [4] 10000 nM | [10] 8910 nM
not listed: [2] | [17]
inactive: all other assays above

CC(CN(C)C)C(C)(O)Cc1ccc(Cl)cc1 (configuration not stated)
inactive: [1] | [2] | [5] | [7] | [9] | [14] | [18]

O=C1C(c2[nH]c3ccccc3c2O)=Nc2ccccc21
not listed: [1] | [8] | [11] | [12] | [15] | [19] | [20]
inactive: all other assays above

C[C@H]1COc2c(C3(N)CC3)c(F)cc3c(=O)c(C(=O)O)cn1c23
not listed: [1] | [4] | [8] | [11] | [12] | [17] | [19]
inactive: all other assays above

CCN(CC)C(=O)c1cccc(C)c1
not listed: [4]
inactive: all other assays above

CCCCCCCCCCOc1cc2c(=O)c(C(=O)OCC)c[nH]c2cc1OCC
active: [1] 0.3 nM | [20] 0.0708 nM | [4] 3.5 nM | [8] 2.4 nM | [10] 3.5 nM | [13] 2.1 nM | [17] 1.3 nM | [18] 1.4 nM | [19] 5.4 nM
inactive: [14]

COc1ccc(Cc2cnc(N)nc2N)cc1OC
not listed: [4] | [12]
inactive: all other assays above

O=C(c1ccccc1)C(O)c1ccccc1 (configuration not stated)
not listed: [1] | [11] | [19] | [20]
inactive: all other assays above

Cc1cc(O)cc(C)c1Cl
active: [6] 11200 nM
not listed: [4] | [9] | [13] | [17] | [18] | [19]
inactive: all other assays above

Nc1ncnc(Nc2ccccc2)n1
not listed: [5] | [17] | [18] | [20]
inactive: all other assays above

O=C1c2ccccc2C(=O)C1c1ccc(Br)cc1
inactive: [1] | [20] | [2] | [5] | [7] | [8] | [11] | [12] | [13] | [15] | [16]

NCc1ccc(S(N)(=O)=O)cc1
not listed: [4] | [6] | [17] | [19]
inactive: all other assays above
